From PubChem BioAssay (NCATS)
Records with an inconclusive call do not appear. Calls of active or inactive are those of the source. Unless noted, calls come from the whole dose curve; as a rule, active = well fitted inhibition curve with a large enough effect; inconclusive = small, poorly fitted or top-dose-only effect; inactive = flat fitted curve, though single readings scatter.

Experiments:
[1] = qHTS for identification of novel therapeutic agents for treatment of microphthalmiaassociated transcription factor (MiT) renal cell carcinoma (RCC) (AID 1963991; calls by dose curve); settings: CellTiter-Glo, 48 h; for z-score: stronger effect = lower value; for Potency: active = Z-AUC below -0.8 in all three lines
In short: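 Curves over 11 concentrations were fitted to CellTiter-Glo luminescence, scaled between empty wells (0%) and DMSO (100%) viability. Cells were UOK109, UOK124 and UOK145 TFE3-fusion RCC lines at 500/well, exposed 48 hours at 37 C.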

[2] = qHTS drug screen for cell cycle checkpoint inhibitors in PARPi-resistant BRCA-mutant ovarian cancer cell lines. (AID 1963452; calls by dose curve); settings: PEO1/OlaR viability, CellTiter-Glo luminescence, 96 h; for Z-AUC: stronger effect = lower value
In short: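 PEO1, PEO4 and PEO1/OlaR ovarian cancer cells, 600 per well, exposed 96 h at 37C to a dilution series. Viability read by CellTiter-Glo luminescence, normalized to DMSO and empty wells; activity summarized as Z-AUC.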

[3] = qHTS profiling for inhibitors of Plasmodium falciparum proliferation (AID 504749); note: nearly all actives have a fitted effect of over 60% in size;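 for activity, negative = inhibition: 0% = DMSO vehicle and full inhibition = artemisinin control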; settings: P. falciparum in erythrocytes, SYBR Green DNA, 72 h
In short: (§1)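 P. falciparum-infected erythrocytes (0.3% parasitemia, 2.5% hematocrit) incubated with compound 72 h at 37 C, 5% CO2. Parasite DNA detected by SYBR Green after lysis, overnight at room temperature; normalised to 0.29 uM artemisinin and DMSO.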

3D7 = test: as above; settings: P. falciparum in erythrocytes, SYBR Green DNA, 72 h; series mostly up to 28.7 µM
In short: as §1

7G8 = test: as above; settings: P. falciparum in erythrocytes, SYBR Green DNA, 72 h; series mostly up to 28.7 µM
In short: as §1

AA1029 = test: as above; settings: P. falciparum in erythrocytes, SYBR Green DNA, 72 h; series mostly up to 28.7 µM
In short: as §1

AS120 = test: as above; settings: P. falciparum in erythrocytes, SYBR Green DNA, 72 h; series mostly up to 28.7 µM
In short: as §1

ATS189 = test: as above; settings: P. falciparum in erythrocytes, SYBR Green DNA, 72 h; series mostly up to 28.7 µM
In short: as §1

ATS95 = test: as above; settings: P. falciparum in erythrocytes, SYBR Green DNA, 72 h; series mostly up to 28.7 µM
In short: as §1

C2A = test: as above; settings: P. falciparum in erythrocytes, SYBR Green DNA, 72 h; series mostly up to 28.7 µM
In short: as §1

CP185 = test: as above; settings: P. falciparum in erythrocytes, SYBR Green DNA, 72 h; series mostly up to 28.7 µM
In short: as §1

CP191 = test: as above; settings: P. falciparum in erythrocytes, SYBR Green DNA, 72 h; series mostly up to 28.7 µM
In short: as §1

CP192 = test: as above; settings: P. falciparum in erythrocytes, SYBR Green DNA, 72 h; series mostly up to 28.7 µM
In short: as §1

CP194 = test: as above; settings: P. falciparum in erythrocytes, SYBR Green DNA, 72 h; series mostly up to 28.7 µM
In short: as §1

CP201 = test: as above; settings: P. falciparum in erythrocytes, SYBR Green DNA, 72 h; series mostly up to 28.7 µM
In short: as §1

CP203 = test: as above; settings: P. falciparum in erythrocytes, SYBR Green DNA, 72 h; series mostly up to 28.7 µM
In short: as §1

CP211 = test: as above; settings: P. falciparum in erythrocytes, SYBR Green DNA, 72 h; series mostly up to 28.7 µM
In short: as §1

[4] = TFE3-RCC UOK109 viability, measured here: UOK109 Z-AUC
[5] = TFE3-RCC viability, measured here: UOK124 Z-AUC
[6] = TFE3-RCC viability, measured here: UOK145 Z-AUC
[7] = measured here: PEO1 parental Z-AUC
Potency is the fitted concentration of half-maximal effect.

SMILES: CO[C@H]1C[C@@H]2CC[C@@H](C)[C@@](O)(O2)C(=O)C(=O)N2CCCC[C@@H]2C(=O)O[C@H]([C@H](C)C[C@@H]2CC[C@H](OP(C)(C)=O)[C@H](OC)C2)CC(=O)[C@H](C)C=C(C)[C@@H](O)[C@@H](OC)C(=O)[C@H](C)C[C@H](C)C=CC=CC=C1C
- z-score [1, 4]: 0.0461
- z-score [1, 5]: 0.621
- z-score [1, 6]: -0.765

SMILES: C[N+]1(C)[C@@H]2CC(OC(=O)[C@H](CO)c3ccccc3)C[C@H]1[C@H]1O[C@@H]12 (stereo partly drawn)
- z-score [1, 4]: 0.318
- z-score [1, 5]: 0.652
- z-score [1, 6]: 0.553

SMILES: COc1cc2nc(-c3ccc(N4CCN(C)CC4)cc3)nc(NCCN3CCOCC3)c2cc1OC
- Z-AUC [2]: -0.0476 (inactive)
- Z-AUC [2, 7]: -0.00961
- Z-AUC ([2]; measured here: PEO4 Z-AUC): -0.573
- Potency ([1]; TFE3-RCC UOK109 viability): 1180 nM (active)
- z-score [1, 4]: -1.15
- z-score [1, 5]: -1.85
- z-score [1, 6]: -1.4

SMILES: Clc1ccc(Cn2c(CN3CCCC3)nc3ccccc32)cc1
- Z-AUC [2]: 1.16 (inactive)
- Z-AUC [2, 7]: 0.912
- Z-AUC ([2]; measured here: PEO4 Z-AUC): 1.11
- activity, negative = inhibition ([3]; at 12.8 µM (top of the series), parasite line A): 5.36% (inactive)
- outcome (3D7): inactive
- Potency (7G8): 3160 nM (active)
- outcome (AA1029): inactive
- Potency (AS120): inactive
- Potency (ATS189): inactive
- outcome (ATS95): inactive
- outcome (C2A): inactive
- outcome (CP185): inactive
- Potency (CP191): inactive
- Potency (CP192): inactive
- Potency (CP194): inactive
- outcome (CP201): inactive
- outcome (CP203): inactive
- Potency (CP211): inactive

SMILES: CC[C@H]1OC(=O)[C@H](C)[C@@H](O[C@H]2C[C@@](C)(OC)[C@@H](O)[C@H](C)O2)[C@H](C)[C@@H](O[C@@H]2O[C@H](C)C[C@H](N(C)C)[C@@H]2O)[C@](C)(O)C[C@@H](C)CN(C)[C@H](C)[C@@H](O)[C@]1(C)O
- z-score [1, 4]: -4
- z-score [1, 5]: 0.7
- z-score [1, 6]: 0.923

SMILES: C[C@@H]1CCN(C(=O)CC#N)C[C@H]1N(C)c1ncnc2[nH]ccc12
- z-score [1, 4]: -0.116
- z-score [1, 5]: 0.39
- z-score [1, 6]: -0.115

SMILES: O=C(CCc1ccc(O)cc1)c1c(O)cc(O)cc1O[C@@H]1O[C@H](CO)[C@H](O)[C@H](O)[C@H]1O
- z-score [1, 4]: -0.101
- z-score [1, 5]: 0.0784
- z-score [1, 6]: -0.273

SMILES: CC(C)n1nc(-c2ccc3oc(N)nc3c2)c2c(N)ncnc21
- Potency [2]: 871 nM (active)
- Z-AUC [2, 7]: -1.21
- Z-AUC ([2]; measured here: PEO4 Z-AUC): -1.54
- Potency ([1]; TFE3-RCC UOK109 viability): 37.2 nM (active)
- z-score [1, 4]: -2.39
- z-score [1, 5]: -2.58
- z-score [1, 6]: -3.7

SMILES: Clc1ccc(-c2nc3sccn3c2C=NOCc2ccc(Cl)c(Cl)c2)cc1
- z-score [1, 4]: 0.77
- z-score [1, 5]: 0.598
- z-score [1, 6]: 0.227

SMILES: CCOc1ccc(Nc2nc(-c3c(C)nc4ccccn34)cs2)cc1
- Z-AUC [2]: -0.0903 (inactive)
- Z-AUC [2, 7]: -0.777
- Z-AUC ([2]; measured here: PEO4 Z-AUC): 0.137
- Potency ([1]; TFE3-RCC UOK109 viability): 2.35 nM (active)
- z-score [1, 4]: -1.91
- z-score [1, 5]: -2.79
- z-score [1, 6]: -1.17

SMILES: CC(=Cc1ccccc1)C=C1SC(=S)N(CC(=O)O)C1=O
- z-score [1, 4]: 1.2
- z-score [1, 5]: 1.04
- z-score [1, 6]: 0.683

SMILES: CC/C(=C(\c1ccccc1)c1ccc(OCCN(C)C)cc1)c1ccccc1
- Z-AUC [2]: -0.344 (inactive)
- Z-AUC [2, 7]: -0.716
- Z-AUC ([2]; measured here: PEO4 Z-AUC): -0.672
- Potency (7G8): 12600 nM (active)
- Potency (CP192): inactive
- outcome (CP203): inactive

SMILES: c1ccc2c(-c3cnn4cc(-c5ccc(N6CCNCC6)cc5)cnc34)ccnc2c1
- Z-AUC [2]: -0.163 (inactive)
- Z-AUC [2, 7]: -0.568
- Z-AUC ([2]; measured here: PEO4 Z-AUC): -0.419
- Potency ([1]; TFE3-RCC UOK109 viability): 18700 nM (active)
- z-score [1, 4]: -0.898
- z-score [1, 5]: -1.42
- z-score [1, 6]: -1.11

SMILES: Nc1ncnc2c1ncn2[C@@H]1O[C@H](CO)C[C@@H]1O
- z-score [1, 4]: 0.12
- z-score [1, 5]: 0.223
- z-score [1, 6]: 0.00458

SMILES: CO[C@H]1C=CO[C@@]2(C)Oc3c(C)c(O)c4c(O)c(c5c(c4c3C2=O)NC2(CCN(CC(C)C)CC2)N=5)=NC(=O)C(C)=CC=C[C@H](C)[C@H](O)[C@@H](C)[C@@H](O)[C@@H](C)[C@H](OC(C)=O)[C@H]1C
- z-score [1, 4]: 0.267
- z-score [1, 5]: 0.0618
- z-score [1, 6]: 0.486

SMILES: O=C(O)c1c(Cl)c(Cl)c(Cl)c(Cl)c1-c1c2cc(I)c(=O)c(I)c-2oc2c(I)c(O)c(I)cc12
- Z-AUC [2]: 0.15 (inactive)
- Z-AUC [2, 7]: 0.353
- Z-AUC ([2]; measured here: PEO4 Z-AUC): 0.104
- activity, negative = inhibition ([3]; at 28.7 µM (top of the series), parasite line A): 1.68% (inactive)
- activity, negative = inhibition ([3]; at 28.7 µM (top of the series), parasite line B): 2.35% (inactive)
- outcome (3D7): inactive
- Potency (7G8): inactive
- outcome (AA1029): inactive
- Potency (AS120): inactive
- Potency (ATS189): inactive
- outcome (ATS95): inactive
- outcome (C2A): inactive
- outcome (CP185): inactive
- Potency (CP191): inactive
- Potency (CP192): inactive
- Potency (CP194): inactive
- outcome (CP201): inactive
- outcome (CP203): inactive
- Potency (CP211): inactive

SMILES: CN(C)c1cc(NC(=O)CNC(C)(C)C)c(O)c2c1C[C@@H]1C[C@H]3[C@H](N(C)C)C(=O)C(C(N)=O)=C(O)[C@@]3(O)C(=O)C1=C2O
- z-score [1, 4]: 1.85
- z-score [1, 5]: 0.166
- z-score [1, 6]: 0.881

SMILES: CC(=O)O[C@]1(C(C)=O)CC[C@H]2[C@@H]3C=C(Cl)C4=CC(=O)[C@@H]5C[C@@H]5[C@]4(C)[C@H]3CC[C@@]21C
- Z-AUC [2]: 0.151 (inactive)
- Z-AUC [2, 7]: 0.0304
- Z-AUC ([2]; measured here: PEO4 Z-AUC): 0.0664
- Potency (7G8): 11200 nM (active)
- Potency (ATS189): inactive
- outcome (CP185): inactive

SMILES: C[C@H]1[C@H](NC(=O)C(=NOC(C)(C)C(=O)O)c2csc(N)n2)C(=O)N1S(=O)(=O)O
- z-score [1, 4]: 1.25
- z-score [1, 5]: 0.648
- z-score [1, 6]: 1.65

SMILES: COc1ccc(-c2nc(N3CCOCC3)c3sc(CN(C)c4ncc(C(=O)NO)cn4)cc3n2)cn1
- Potency [2]: 61.6 nM (active)
- Z-AUC [2, 7]: -1.63
- Z-AUC ([2]; measured here: PEO4 Z-AUC): -1.69
- Potency ([1]; TFE3-RCC UOK109 viability): 26.4 nM (active)
- z-score [1, 4]: -3.18
- z-score [1, 5]: -4.67
- z-score [1, 6]: -3.65

SMILES: O=c1ccn([C@@H]2O[C@H](CO)[C@H](O)[C@H]2O)c(=O)[nH]1
- z-score [1, 4]: 0.533
- z-score [1, 5]: 0.584
- z-score [1, 6]: 0.624

SMILES: CC=CC(=O)N(CC)c1ccccc1C
- z-score [1, 4]: 1.15
- z-score [1, 5]: 0.231
- z-score [1, 6]: 0.523
